From PubChem BioAssay AID1851 (National Center for Advancing Translational Sciences (NCATS), 2009)
“And” between values parts separate entries of the source, which are not always exact repeats. Identical values can stand only once. Screen size: about 16,000 compounds; about 5,800 (36%) were called active. Not shown: some 23% with an inconclusive outcome. The call rests on the fitted dose curve; in most records, active means well fitted curve in the direction sought with a large enough effect; inconclusive means small, poorly fitted or top-dose-only effect, or effect the other way; inactive means no such curve, though single readings can be large or run the other way. Some of the results follow. The source holds several records for some structures; these can differ, active in one and inactive in another.

target: Cytochrome P450 2C19 (Homo sapiens) (UniProt P33261); test: Cytochrome panel assay with activity outcomes; details: recombinant CYP, pro-luciferin dealkylation, luminescence, p450-cyp2c19; series mostly up to 57.1 µM
On the % scale 0 is the no-effect control and ±100 the full control effect.

Chain of Cytochrome P450 2C19 (Homo sapiens) (P33261 whole entry, looked up): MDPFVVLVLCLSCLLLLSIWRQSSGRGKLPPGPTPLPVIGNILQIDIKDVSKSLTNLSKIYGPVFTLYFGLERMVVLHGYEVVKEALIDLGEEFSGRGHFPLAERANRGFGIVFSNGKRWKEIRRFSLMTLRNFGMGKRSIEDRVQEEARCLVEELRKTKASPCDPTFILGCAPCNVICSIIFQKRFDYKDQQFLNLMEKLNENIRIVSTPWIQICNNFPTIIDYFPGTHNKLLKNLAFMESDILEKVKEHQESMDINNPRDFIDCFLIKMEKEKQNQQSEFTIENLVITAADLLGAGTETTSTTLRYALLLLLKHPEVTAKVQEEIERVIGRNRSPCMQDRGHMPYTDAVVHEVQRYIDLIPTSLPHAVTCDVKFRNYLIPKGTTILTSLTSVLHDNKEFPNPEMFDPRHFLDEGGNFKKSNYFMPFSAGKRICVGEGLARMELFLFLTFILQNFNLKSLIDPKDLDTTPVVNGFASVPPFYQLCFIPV

Row | Compound | AC50 | activity, negative = inhibition
1 | COc1cc(C)cc(OC)c1/C=C\C(=O)O |  | -0.542% [at 11.4 µM] (inactive)
2 | CN(C)CCN(Cc1cccs1)c1ccccn1 | inactive | 
3 | O=C(c1cc(C(F)(F)F)cc(C(F)(F)F)c1)N1CCC[C@@]2(CCN(c3ccccc3)C2)C1 | inactive | 
4 | C(=C\c1nnc(-c2cccs2)o1)/c1ccccc1 | 22.4 µM (active) | 
5 | CC(N)=NCc1cccc(CN)c1 | inactive | 
6 | COC(=O)c1ccc(Oc2cc(C)nc(-n3nc(C)cc3C)n2)cc1 | 7.94 µM (active) | 
7 | NCCNS(=O)(=O)c1cccc2cnccc12 | inactive | 
8 | CC(C)OC(=O)c1cc2ccccc2oc1=O | 15.8 µM (active) | 
9 | C[C@@H]1CCc2cc(F)cc3c(=O)c(C(=O)O)cn1c23 | inactive | 
10 | Cc1cccc(-c2nsc(SCC(=O)Nc3nccs3)n2)c1 | 1.78 µM (active) | 
11 | CC(=O)NCCNc1ccnc(-c2ccccc2C(F)(F)F)n1 | inactive | 
12 | O=C1C(C2=NC(C(=O)O)C3C(=O)N(c4ccc(Cl)cc4)C(=O)C23)=C(O)c2ccccc21 (centres undefined) | inactive | 
13 | O=C(Nc1nc(-c2ccccc2)cs1)c1cccc([N+](=O)[O-])c1 | 1.58 µM (active) | 
14 | COc1ccc(-n2c(N)c(C(=O)NCc3ccco3)sc2=S)cc1 | 17.8 µM (active) | 
15 | CCOc1ccccc1NC(=O)C1Cc2ccccc2CN1S(C)(=O)=O (centres undefined) | 7.94 µM (active) | 
16 | Cc1ccc(NC(=O)CN2C(=O)S/C(=C\c3cccn3C)C2=O)cc1 | inactive | 
17 | CCO[C@H](c1cc(OC)cc([N+](=O)[O-])c1OC)[C@H](C)/C=C\CC(=O)OC | 0.398 µM (active) | 
18 | CN(C)c1ccc(-c2cncnc2NCCc2cnc[nH]2)cc1 | 0.0794 µM (active) | 
19 | CC(C)CC(C(=O)OCC(=O)Nc1ncc(Cl)cc1Cl)N1C(=O)c2ccccc2C1=O (centres undefined) | 2.24 µM (active) | 
20 | Cc1ccc2cc(C(=O)O)c(C)nc2c1 | inactive | 
21 | Cc1ccccc1NC(=O)c1cccc2nc3ccccc3nc12 | 3.55 µM (active) | 
22 | CCN(CC)CCOC(=O)C1(c2ccc([N+](=O)[O-])cc2)CCCC1 | inactive | 
23 | C[C@@H]1C[C@H]2[C@H]3C[C@@H](F)C4=CC(=O)C=C[C@]4(C)[C@@]3(Cl)[C@@H](O)C[C@@]2(C)[C@@H]1C(=O)COC(=O)C(C)(C)C | inactive | 
24 | Cc1cc(Cl)ccc1OCC(=O)Nc1nc(N)nc(N)n1 |  | 8.03% [at 11.4 µM] (inactive)

Row | Compound | AC50 | activity, negative = inhibition
25 | CCOC(=O)c1cc2c(C)n(-c3ccc(C)cc3)c(C)c2ccc1=O | 14.1 µM (active) | 
26 | Cc1ccc(S(=O)(=O)N[C@@H]2COC(=O)C/C=C\[C@H](C)COC(=O)N[C@@H](C)C(=O)C/C=C\[C@H]2C)cc1 |  | -6.82% [at 11.4 µM] (inactive)
27 | COc1ccc(N(C)S(=O)(=O)c2ccc3c(c2)CCC(=O)N3)cc1 | 6.31 µM (active) | 
28 | COc1ccc(-c2cc(CNC(C)=O)on2)cc1 | inactive | 
29 | S=C1SCN(C2CCCCCCCCCCC2)CN1C1CCCCCCCCCCC1 | 3.98 µM (active) | 
30 | CC(C)c1nc2oc3ccccc3c(=O)c2c(=O)n1-c1ccccc1 | inactive | 
31 | c1cncc(-c2nc(N3CCNCC3)c3ccccc3n2)c1 | inactive | 
32 | CN1CCN(c2ncc3nc(CCc4ccccc4)c(=O)n(Cc4ccc(F)cc4)c3n2)CC1 | inactive | 
33 | COc1ccc(-n2c(=O)c(-c3ccc(Cl)cc3)nc3cncnc32)cc1 | inactive | 
34 | CO[C@H]1[C@@H](OC(N)=O)[C@H](O)[C@@H](Oc2ccc3c(O)c(NC(=O)c4ccc(O)c(CC=C(C)C)c4)c(=O)oc3c2C)OC1(C)C | inactive | 
35 | O=C(NCc1cccnc1)[C@@H]1[C@@H](C(=O)O)[C@H]2CC[C@@H]1O2 |  | 23.6% [at 11.4 µM] (inactive)
36 | COc1ccc2c3c([nH]c2c1)[C@H]1C[C@@H]2[C@@H](C[C@@H](O)[C@H](OC)[C@H]2C(=O)O)CN1CC3 |  | 19% [at 11.4 µM] (inactive)
37 | c1ccc(C(c2ccccc2)N2CC[C@@]3(CCCNC3)C2)cc1 | inactive | 
38 | OCCN(CO)CO |  | 0.957% [at 11.4 µM] (inactive)
39 | CC(C)(C)NC(=O)COC(=O)c1cncc(Br)c1 | 22.4 µM (active) | 
40 | NC(=O)c1cc[n+](CC2=C(C(=O)[O-])N3C(=O)[C@@H](NC(=O)Cc4cccs4)[C@@H]3SC2)cc1 | inactive | 
41 | CCC(C(=O)NC(C)(C)C)N(C(=O)Cn1nnc(-c2cccs2)n1)c1cnc2ccccc2c1 (centres undefined) | 31.6 µM (active) | 
42 | O=C1CC(N2CCN(CCc3ccccn3)CC2)C(=O)N1c1ccc(Cl)cc1 (centres undefined) | 8.91 µM (active) | 
43 | CC(C)CCn1c(Oc2ccccc2Cl)nc2c1c(=O)n(C)c(=O)n2C | 15.8 µM (active) | 
44 | Cc1nc2ccccc2c(=O)n1NC(=O)c1ccccc1Cl | 20 µM (active) | 
45 | OC[C@@H]1NC[C@@H](O)[C@@H](O)[C@H]1O | inactive | 
46 | COc1ccccc1N1CCN(CCCNc2cc(=O)n(C)c(=O)n2C)CC1 | inactive and 7.94 µM (active) | 
47 | CC(C)(C)c1cc2cccnc2n1Cc1ccccc1 | 10 µM (active) | 
48 | COC(=O)[C@H]1C[C@@H]1[C@H](NC(=O)c1cnccn1)c1ccccc1 | inactive | 

Row | Compound | AC50 | activity, negative = inhibition
49 | Cc1nc2cnc(N(C)C)nc2n(Cc2cccs2)c1=O | inactive | 
50 | Cc1cc(C)c2[nH]c(=O)c(CN(Cc3ccco3)C(=O)c3cccs3)cc2c1 | 1.78 µM (active) | 
51 | O=[N+]([O-])c1cc(Cl)cc2c1nc(NCCO)c1ccccc12 |  | -34.6% [at 11.4 µM] (inactive)
52 | CC(=O)OCC(=O)[C@@]1(O)CC[C@@H]2[C@H]3CCC4=CC(=O)CC[C@]4(C)[C@]3(F)[C@@H](O)C[C@@]21C | inactive | 
53 | CCCC[C@H](CC)CN1CN(C[C@@H](CC)CCCC)CC(C)(N)C1 | inactive | 
54 | CCC/C=C(\CCC)C(NS(C)(=O)=O)c1ccccc1 (centres undefined) | 7.94 µM (active) | 
55 | COc1ccccc1CNc1ncncc1-c1ccccc1C(F)(F)F | 1.58 µM (active) | 
56 | CCC(C)C1NC(=S)N(C2CCCCC2)C1=O (centres undefined) | 2 µM (active) | 
57 | COc1ccc(NC(=O)c2ccc3c(=O)n(Cc4ccco4)c(=S)[nH]c3c2)c(OC)c1 | 4.47 µM (active) | 
58 | CCCCc1nc(SCC(=O)Nc2ncccn2)n[nH]1 | inactive | 
59 | O=C(c1cccc(F)c1)N1CCC[C@@]2(CCN(Cc3nccs3)C2)C1 | 2.51 µM (active) | 
60 | COc1ccc(C)cc1NC(=O)CCC(=O)Nc1nnc(C(F)(F)F)s1 | inactive | 
61 | COC(=O)c1nnn(Cc2ccccc2)c1N | inactive | 
62 | O=C(NC1CCCC1)C(c1ccsc1)N(Cc1ccccc1)C(=O)Cc1cccs1 (centres undefined) | 5.01 µM (active) | 
63 | N=c1nc(N2CCCCC2)cc(N)n1O | inactive | 
64 | COc1ccc(-c2nc3cnc(Nc4cccc(OC)c4)nc3n(Cc3cccs3)c2=O)cc1 | inactive | 
65 | c1ccc(-c2ccc(C3=Nn4c(Cn5nnc6ccccc65)nnc4SC3)cc2)cc1 | 14.1 µM (active) | 
66 | COc1ccc(CNC(=O)C2CC(c3ccc(OC)cc3)=NO2)cc1 (centres undefined) | inactive | 
67 | COc1cccc(CNC(=O)C2CCN(S(=O)(=O)N3CCCCC3)CC2)c1 | inactive | 
68 | Cc1cc(NC(=S)NC(=O)CC(C)C)ccc1Br | 3.55 µM (active) | 
69 | Cc1cnc(CNc2ccnc(-c3cccc(NS(C)(=O)=O)c3)n2)cn1 | inactive | 
70 | CSc1nc(O)c(Cc2ccccc2)c(=O)[nH]1 | inactive | 
71 | CC(C)NC[C@@H](O)COc1ccc(COCCOC(C)C)cc1 | inactive | 
72 | Cc1noc(C)c1-c1nccc(Nc2ccc(F)cc2)n1 | 3.98 µM (active) | 

Row | Compound | AC50 | activity, negative = inhibition
73 | O=C1C2C3C=CC(C3)C2C(=O)N1/N=C/c1cn(Cc2ccc(F)cc2)c2ccccc12 (centres undefined) | 11.2 µM (active) | 
74 | COc1ccc(-c2nc3cnc(N4CCNCC4)nc3n(Cc3ccc(F)cc3)c2=O)cc1 | inactive | 
75 | CC(=O)N1CC(=O)N(OCc2ccccc2)C1c1ccc(Cl)cc1Cl (centres undefined) | 3.16 µM (active) | 
76 | COc1ccc(Br)cc1C(=O)Nc1ccc(Cc2ccncc2)cc1 | 0.794 µM (active) | 
77 | O=C(/C=C\NCC(=O)c1ccccc1)c1ccccc1 | 3.98 µM (active) | 
78 | CC(C)NC[C@H](O)c1ccc(NS(C)(=O)=O)cc1 | inactive | 
79 | Cc1cccc(C)c1NC(=O)Nc1ccc(S(N)(=O)=O)cc1 |  | 23.1% [at 11.4 µM] (inactive)
80 | c1ccc2cc(C3=NCCN3)ncc2c1 | inactive | 
81 | COC(=O)c1ccc(N2CCN(c3ccccc3)CC2)c(NC(=O)C2CC2)c1 | inactive | 
82 | COc1ccccc1N1CCN(CCCCNC(=O)c2ccc3ccccc3c2)CC1 | inactive | 
83 | O=C(O)CS(=O)c1ccc2c3c(cccc13)C(=O)c1ccccc1-2 (centres undefined) |  | -37% [at 11.4 µM] (inactive)
84 | N#Cc1c(N)nc2c(c1-c1cccc(O)c1)CCCCCC2 | 7.08 µM (active) | 
85 | CC[C@](N)(CCC(=O)O)C(=O)O | inactive | 
86 | COc1ccccc1N1CCN(c2nc(-c3ccccc3)cc(C(F)(F)F)n2)CC1 | 1 µM (active) | 
87 | CC(C)N=c1scc(-c2ccco2)n1/N=C/c1ccc(O)c(O)c1 | 7.94 µM (active) | 
88 | c1cc2c(cc1C1CCCCC1)c1c3n2CCN[C@H]3CCC1 | 1 µM (active) | 
89 | Cc1cnc(CNc2cc(-c3ccoc3)ncn2)cn1 | inactive | 
90 | Nc1nc2c(nc(Br)n2[C@@H]2O[C@H]3COP(=O)(O)O[C@@H]3[C@H]2O)c(=O)[nH]1 | inactive | 
91 | CC(C)CO/N=C1/C[C@@H](O)[C@@H](O)[C@@H]2[C@@H]3C(=O)N(Cc4ccc5c(c4)OCO5)C(=O)[C@H]3CC[C@@H]12 |  | -22.9% [at 11.4 µM] (inactive)
92 | Cc1cc2c(cc1C)NC1=C(N2)O[C@H](c2c[nH]c3ccc(COc4ccccc4)cc23)C1=O | 0.501 µM (active) | 
93 | COc1ccc2c(c1)CCC1[C@@H]2CCC2(C)[C@@H](NCCCCCCN3C(=O)C=CC3=O)CC[C@@H]12 (some centres undefined) | inactive | 
94 | Cc1nc2cnc(N(C)C)nc2n(-c2ccccc2)c1=O | inactive | 
